About 83,000 compounds went through this panel and 20% of them were active in at least one assay; those are over-represented in the sample as a whole.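 Growth was measured after 48 h exposure to one concentration of compound in 96-well plates. Values under 10 count as active.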 Active and inactive are the calls of the source.
Experiments:
Experiment in all cases: NCI-60 one-dose screen, 48 h (100 = growth as untreated, 0 = no growth, -100 = all killed)
Settings in all cases: 10 µM unless noted
[1] = test system: SR leukemia
[2] = test system: RPMI-8226 leukemia
[3] = test system: OVCAR-8 ovarian
[4] = test system: OVCAR-4 ovarian
[5] = test system: SK-OV-3 ovarian
[6] = test system: IGROV1 ovarian
[7] = test system: OVCAR-3 ovarian
[8] = test system: HS 578T breast
[9] = test system: NCI/ADR-RES ovarian
[10] = test system: T-47D breast
[11] = test system: BT-549 breast
[12] = test system: MDA-MB-435 melanoma
[13] = test system: MCF7 breast
[14] = test system: HCT-116 colon
[15] = test system: HCC-2998 colon
[16] = test system: KM12 colon
[17] = test system: OVCAR-5 ovarian
[18] = test system: SW-620 colon

Measured: growth

OC(CCN1CCCCC1)(c1ccccc1)c1ccccc1
inactive: [1] 104% | [2] 100% | [3] 99% | [4] 99.8% | [5] 112% | [6] 106% | [7] 112% | [8] 107% | [9] 100% | [10] 103% | [11] 107% | [12] 98.9% | [13] 97.9% | [14] 102% | [15] 99.1% | [16] 113%

O=C(NCc1ccccc1)/C(=C/c1ccccc1)NC(=O)c1ccccc1
inactive: [2] 96.5% | [3] 97.1% | [17] 123% | [4] 115% | [5] 102% | [6] 104% | [7] 117% | [8] 99.2% | [9] 104% | [10] 110% | [11] 98.6% | [12] 113% | [18] 102% | [13] 96.6% | [14] 107% | [15] 102% | [16] 101%

CCOC(=N)CC(=O)Nc1cccc(C)c1Cl
inactive: [1] 105% | [2] 107% | [3] 99.4% | [4] 106% | [5] 97.7% | [6] 104% | [7] 104% | [8] 105% | [10] 95% | [11] 103% | [12] 98.6% | [18] 94.9% | [13] 89.5% | [14] 96.3% | [15] 102% | [16] 96.7%

Cn1c2ccccc2c2nnc(NCCCCO)nc21
inactive: [2] 69.6% | [3] 100% | [17] 86.5% | [4] 94.6% | [5] 86.5% | [6] 57.8% | [7] 88.6% | [8] 81.6% | [9] 94.3% | [10] 76.5% | [11] 101% | [12] 110% | [18] 93% | [13] 59.2% | [14] 90.1% | [15] 98% | [16] 94.8%

Cc1ccc(S(N)(=O)=O)cc1Cl
inactive: [2] 103% | [3] 105% | [17] 103% | [4] 115% | [5] 110% | [6] 109% | [7] 115% | [8] 117% | [9] 117% | [10] 102% | [11] 77.9% | [12] 114% | [18] 114% | [13] 96.3% | [14] 104% | [15] 116% | [16] 112%

CCOC(=O)N[C@H]1CCc2cc(OC)c(OC)c(OC)c2-c2ccc(SC)c(=O)cc21
active: [1] 3.83% | [7] -9.45% | [8] 9.15% | [9] 0.533% | [11] -9.25% | [12] -17.1% | [14] 2.61% | [16] 2.56%
inactive: [3] 20.8% | [17] 23.3% | [4] 53.4% | [5] 28.7% | [6] 21.7% | [10] 47.7% | [18] 17.4% | [13] 13.5% | [15] 12.2%

CC(C)N1CC(=O)N2CSCC2C1=O (stereo not given)
inactive: [1] 114% | [2] 109% | [3] 106% | [4] 123% | [5] 116% | [6] 111% | [8] 98.7% | [9] 109% | [10] 108% | [11] 110% | [12] 105% | [18] 102% | [13] 98.7% | [14] 112% | [15] 102% | [16] 98%

CC1(C)C2CCC1(C)C1(C2)OCCS1 (stereo not given)
inactive: [2] 113% | [3] 101% | [17] 93.3% | [4] 101% | [5] 106% | [6] 104% | [7] 109% | [8] 102% | [9] 92.4% | [10] 93.9% | [11] 88.3% | [12] 99.6% | [18] 100% | [13] 88.9% | [14] 110% | [15] 101% | [16] 102%

Cc1ccccc1CC(N)C(=O)O (stereo not given)
inactive: [2] 109% | [3] 104% | [17] 116% | [4] 103% | [5] 104% | [6] 109% | [7] 104% | [8] 114% | [9] 114% | [10] 103% | [11] 106% | [12] 108% | [18] 121% | [13] 104% | [14] 106% | [15] 117% | [16] 119%

Cn1c(=O)c2nc3c(=O)n(C)c(=O)n(C)c3nc2n(C)c1=O
inactive: [1] 82.5% | [3] 108% | [17] 91.1% | [4] 108% | [5] 97% | [6] 106% | [7] 107% | [9] 97% | [10] 91.1% | [11] 100% | [12] 112% | [18] 99.8% | [13] 93.8% | [14] 92.1% | [16] 109%
active: [8] -27.8%

O=C1C=C(c2ccccc2)C(O)(c2ccccc2)C1 (stereo not given)
inactive: [2] 98.1% | [3] 106% | [17] 93.6% | [4] 95.7% | [5] 101% | [6] 107% | [7] 112% | [8] 109% | [9] 104% | [10] 90.6% | [11] 94.8% | [12] 97.4% | [18] 108% | [13] 98.2% | [14] 98.4% | [15] 122% | [16] 107%

CCOc1ccncc1[N+](=O)[O-]
inactive: [1] 102% | [2] 112% | [3] 97.5% | [4] 116% | [5] 110% | [6] 118% | [7] 106% | [8] 112% | [9] 106% | [10] 104% | [11] 111% | [12] 107% | [13] 100% | [14] 108% | [15] 106% | [16] 101%

CSCC[C@@H]1C(=O)N(C)[C@H](C(C)(C)C)N1C(=O)c1ccccc1
inactive: [1] 124% | [2] 117% | [3] 100% | [4] 105% | [5] 113% | [6] 100% | [7] 103% | [8] 111% | [9] 104% | [10] 104% | [11] 107% | [12] 106% | [18] 102% | [13] 101% | [14] 101% | [15] 105% | [16] 101%

CC(=O)OCC1OC(n2cnc3c(=S)nc(N)[nH]c32)C(OC(C)=O)C1OC(C)=O (stereo not given)
inactive: [1] 12.9% | [3] 76.6% | [17] 70% | [4] 82.5% | [5] 50.1% | [6] 96.6% | [7] 83.4% | [8] 77.3% | [9] 78.4% | [10] 54.4% | [11] 79.4% | [12] 99.3% | [18] 82.9% | [13] 60.7% | [14] 43.3% | [16] 86.3%

NC(=S)N/N=C/c1ccc(OC(=O)COc2ccccc2)cn1
inactive: [2] 55.2% | [3] 29.6% | [17] 120% | [4] 69.1% | [5] 90.4% | [6] 54.6% | [7] 60.2% | [8] 116% | [9] 26.8% | [10] 41.5% | [11] 40.9% | [12] 60.2% | [18] 49% | [13] 22.9% | [14] 39.3% | [15] 31% | [16] 62.4%

Nc1nc2nnc(-c3ccccc3)c(-c3ccccc3)n2n1
inactive: [2] 50.7% | [3] 101% | [17] 86.3% | [4] 101% | [5] 102% | [6] 127% | [7] 185% | [8] 88.9% | [9] 97.2% | [10] 84.7% | [11] 103% | [12] 106% | [18] 97.9% | [13] 98.7% | [14] 102% | [15] 93.1% | [16] 132%

Nc1ccccc1SC1CC(=O)N(c2ccc(Cl)c(Cl)c2)C1=O (stereo not given)
inactive: [1] 91.1% | [3] 79.4% | [17] 104% | [4] 92.1% | [5] 90.5% | [6] 105% | [7] 113% | [8] 117% | [9] 95.7% | [10] 74.8% | [11] 124% | [12] 101% | [18] 98.8% | [13] 112% | [14] 87.4% | [16] 100%

Oc1ccc2ccccc2c1CN1CCOCC1
inactive: [2] 97.5% | [3] 105% | [17] 113% | [4] 108% | [5] 104% | [6] 106% | [7] 120% | [8] 112% | [9] 113% | [10] 104% | [11] 103% | [12] 112% | [13] 106% | [14] 103% | [15] 105% | [16] 114%

CN(C(=S)S(=O)(=O)C12CC3CC(CC(C3)C1)C2)c1ccccc1
inactive: [2] 83.9% | [3] 98.6% | [17] 89.6% | [4] 104% | [5] 99.9% | [7] 73.7% | [8] 85% | [9] 102% | [10] 87.1% | [11] 123% | [12] 98.8% | [18] 69.7% | [13] 99.4% | [14] 93.5% | [15] 104% | [16] 109%
active: [6] 8.02%

Source: PubChem BioAssay (NCI)
